Our source for the inhibition values is ChEMBL document CHEMBL1961873, “Compounds: GSK PKIS; Assays: Nanosyn kinase panel” (2012).

Assay [1] addresses High affinity nerve growth factor receptor (Homo sapiens) (UniProt P04629). The conditions noted are these: at 1 µM.
In assay [2] the target is BDNF/NT-3 growth factors receptor (Homo sapiens) (UniProt Q16620). To be noted: at 0.1 µM.
Assay [3] shares this target. To be noted: at 1 µM.
The target of assay [4] is NT-3 growth factor receptor (Homo sapiens) (UniProt Q16288). To be noted: at 0.1 µM.
The target is the same in assay [5]. To be noted: at 1 µM.
Assay [6] addresses T1, Tyrosine-protein kinase TXK (Homo sapiens) (UniProt P42681).
T1 sequence (whole entry): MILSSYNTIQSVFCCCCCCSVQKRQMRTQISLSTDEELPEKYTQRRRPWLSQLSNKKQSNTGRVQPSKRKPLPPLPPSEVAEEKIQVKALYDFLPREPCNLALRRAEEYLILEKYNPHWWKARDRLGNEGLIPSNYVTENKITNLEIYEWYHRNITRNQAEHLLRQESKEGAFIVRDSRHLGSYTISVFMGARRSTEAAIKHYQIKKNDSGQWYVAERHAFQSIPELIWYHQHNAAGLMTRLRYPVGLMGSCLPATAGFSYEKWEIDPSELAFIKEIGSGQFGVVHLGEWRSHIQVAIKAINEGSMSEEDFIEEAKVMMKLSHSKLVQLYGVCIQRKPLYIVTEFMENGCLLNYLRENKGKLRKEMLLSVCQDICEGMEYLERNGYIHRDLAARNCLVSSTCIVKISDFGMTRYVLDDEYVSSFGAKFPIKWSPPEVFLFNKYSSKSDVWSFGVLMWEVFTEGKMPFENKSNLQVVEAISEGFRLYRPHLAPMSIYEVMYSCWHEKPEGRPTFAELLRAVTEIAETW
To be noted: at 0.1 µM.

The target in assay [7] is T1, Tyrosine-protein kinase TXK (Homo sapiens). The conditions noted are these: at 1 µM.
Assay [8] addresses Non-receptor tyrosine-protein kinase TYK2 (Homo sapiens) (UniProt P29597). To be noted: at 0.1 µM.
Assay [9] concerns the target T2, Dual specificity protein kinase TTK (Homo sapiens) (UniProt P33981).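 Also: reported figures are mean TTK inhibition at 1 µM.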
T2 sequence (whole entry): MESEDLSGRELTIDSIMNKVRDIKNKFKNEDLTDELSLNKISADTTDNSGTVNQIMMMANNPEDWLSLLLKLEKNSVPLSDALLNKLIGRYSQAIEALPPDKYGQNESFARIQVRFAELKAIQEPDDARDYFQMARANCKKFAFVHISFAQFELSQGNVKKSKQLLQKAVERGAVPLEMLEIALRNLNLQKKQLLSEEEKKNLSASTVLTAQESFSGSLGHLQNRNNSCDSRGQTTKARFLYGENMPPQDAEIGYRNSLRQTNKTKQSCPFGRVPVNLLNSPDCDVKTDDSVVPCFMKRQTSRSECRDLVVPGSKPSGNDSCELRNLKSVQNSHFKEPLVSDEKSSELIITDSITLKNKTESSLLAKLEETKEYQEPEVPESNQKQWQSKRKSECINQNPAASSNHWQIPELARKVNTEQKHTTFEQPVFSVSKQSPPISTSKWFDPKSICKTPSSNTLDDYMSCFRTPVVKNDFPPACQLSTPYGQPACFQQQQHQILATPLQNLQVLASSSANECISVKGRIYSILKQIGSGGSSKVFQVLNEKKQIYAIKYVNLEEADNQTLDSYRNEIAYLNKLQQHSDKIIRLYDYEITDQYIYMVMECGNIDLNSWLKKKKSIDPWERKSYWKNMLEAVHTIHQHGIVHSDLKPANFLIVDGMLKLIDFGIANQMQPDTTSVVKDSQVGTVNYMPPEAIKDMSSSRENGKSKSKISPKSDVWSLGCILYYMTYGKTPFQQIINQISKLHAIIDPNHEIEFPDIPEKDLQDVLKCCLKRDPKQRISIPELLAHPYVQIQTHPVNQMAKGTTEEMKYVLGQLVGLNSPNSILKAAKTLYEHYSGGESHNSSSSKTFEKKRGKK
To be noted: at 1 µM.

For assay [10], the target named is T3, Aurora kinase A (Homo sapiens) (UniProt O14965).
T3 sequence (whole entry): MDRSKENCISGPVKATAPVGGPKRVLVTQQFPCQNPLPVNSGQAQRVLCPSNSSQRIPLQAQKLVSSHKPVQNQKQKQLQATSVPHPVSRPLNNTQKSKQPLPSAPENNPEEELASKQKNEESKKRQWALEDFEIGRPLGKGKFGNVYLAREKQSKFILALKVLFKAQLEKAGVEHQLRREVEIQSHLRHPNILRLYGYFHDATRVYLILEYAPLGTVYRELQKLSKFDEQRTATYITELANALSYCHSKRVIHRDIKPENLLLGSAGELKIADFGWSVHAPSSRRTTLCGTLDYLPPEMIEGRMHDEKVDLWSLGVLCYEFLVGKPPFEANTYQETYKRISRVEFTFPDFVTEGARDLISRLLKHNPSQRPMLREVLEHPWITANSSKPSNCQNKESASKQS
The conditions noted are these: at 0.1 µM.

Assay [11] has as its target T3, Aurora kinase A (Homo sapiens). The conditions noted are these: at 1 µM.
The target in assay [12] is Aurora kinase B (Homo sapiens) (UniProt Q96GD4). To be noted: at 0.1 µM.
For assay [13] the target is unchanged. The conditions noted are these: at 1 µM.
Assay [14] deals with T4, Aurora kinase C (Homo sapiens) (UniProt Q9UQB9).
T4 sequence (whole entry): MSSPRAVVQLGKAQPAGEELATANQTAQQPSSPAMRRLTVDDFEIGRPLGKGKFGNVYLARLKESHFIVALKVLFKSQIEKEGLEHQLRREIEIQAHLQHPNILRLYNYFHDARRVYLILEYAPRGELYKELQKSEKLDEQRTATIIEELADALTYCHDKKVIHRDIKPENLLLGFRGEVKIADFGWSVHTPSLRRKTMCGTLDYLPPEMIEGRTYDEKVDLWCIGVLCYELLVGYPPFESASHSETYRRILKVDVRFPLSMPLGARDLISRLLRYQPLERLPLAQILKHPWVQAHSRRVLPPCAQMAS
The conditions noted are these: at 0.1 µM.

The target in assay [15] is T4, Aurora kinase C (Homo sapiens). The conditions noted are these: at 1 µM.
In assay [16] the target is Serine/threonine-protein kinase 10 (Homo sapiens) (UniProt O94804). The conditions noted are these: at 0.1 µM.
The target is the same in assay [17]. To be noted: at 1 µM.
In assay [18] the target is T5, Mitogen-activated protein kinase kinase kinase kinase 2 (Homo sapiens) (UniProt Q12851).
T5 sequence (whole entry): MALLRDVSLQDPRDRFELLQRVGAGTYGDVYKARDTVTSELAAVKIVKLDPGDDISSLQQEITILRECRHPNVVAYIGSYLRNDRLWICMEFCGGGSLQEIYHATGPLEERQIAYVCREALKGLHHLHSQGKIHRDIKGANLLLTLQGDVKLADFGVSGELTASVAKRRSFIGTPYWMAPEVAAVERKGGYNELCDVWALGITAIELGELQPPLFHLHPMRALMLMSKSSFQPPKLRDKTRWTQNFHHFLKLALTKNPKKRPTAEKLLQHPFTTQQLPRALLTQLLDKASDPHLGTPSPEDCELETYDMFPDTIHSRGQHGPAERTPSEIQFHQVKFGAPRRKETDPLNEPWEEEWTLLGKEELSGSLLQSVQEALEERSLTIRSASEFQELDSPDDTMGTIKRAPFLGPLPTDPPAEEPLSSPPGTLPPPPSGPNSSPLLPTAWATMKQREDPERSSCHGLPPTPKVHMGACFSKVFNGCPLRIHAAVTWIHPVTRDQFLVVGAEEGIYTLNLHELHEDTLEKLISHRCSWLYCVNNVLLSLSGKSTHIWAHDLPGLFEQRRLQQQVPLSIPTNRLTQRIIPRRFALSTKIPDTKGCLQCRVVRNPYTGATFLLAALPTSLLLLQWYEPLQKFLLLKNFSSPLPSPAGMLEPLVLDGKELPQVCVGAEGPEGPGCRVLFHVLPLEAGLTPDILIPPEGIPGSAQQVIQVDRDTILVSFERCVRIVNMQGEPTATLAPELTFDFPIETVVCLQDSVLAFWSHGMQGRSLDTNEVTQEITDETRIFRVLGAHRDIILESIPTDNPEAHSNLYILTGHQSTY
To be noted: at 0.1 µM.

Assay [19] concerns the target T5, Mitogen-activated protein kinase kinase kinase kinase 2 (Homo sapiens). The conditions noted are these: at 1 µM.
Assay [20] addresses Mitogen-activated protein kinase kinase kinase kinase 4 (Homo sapiens) (UniProt O95819). The conditions noted are these: at 0.1 µM.

Chain of Mitogen-activated protein kinase kinase kinase kinase 4 (Homo sapiens) (O95819 2-1239 limits assumed): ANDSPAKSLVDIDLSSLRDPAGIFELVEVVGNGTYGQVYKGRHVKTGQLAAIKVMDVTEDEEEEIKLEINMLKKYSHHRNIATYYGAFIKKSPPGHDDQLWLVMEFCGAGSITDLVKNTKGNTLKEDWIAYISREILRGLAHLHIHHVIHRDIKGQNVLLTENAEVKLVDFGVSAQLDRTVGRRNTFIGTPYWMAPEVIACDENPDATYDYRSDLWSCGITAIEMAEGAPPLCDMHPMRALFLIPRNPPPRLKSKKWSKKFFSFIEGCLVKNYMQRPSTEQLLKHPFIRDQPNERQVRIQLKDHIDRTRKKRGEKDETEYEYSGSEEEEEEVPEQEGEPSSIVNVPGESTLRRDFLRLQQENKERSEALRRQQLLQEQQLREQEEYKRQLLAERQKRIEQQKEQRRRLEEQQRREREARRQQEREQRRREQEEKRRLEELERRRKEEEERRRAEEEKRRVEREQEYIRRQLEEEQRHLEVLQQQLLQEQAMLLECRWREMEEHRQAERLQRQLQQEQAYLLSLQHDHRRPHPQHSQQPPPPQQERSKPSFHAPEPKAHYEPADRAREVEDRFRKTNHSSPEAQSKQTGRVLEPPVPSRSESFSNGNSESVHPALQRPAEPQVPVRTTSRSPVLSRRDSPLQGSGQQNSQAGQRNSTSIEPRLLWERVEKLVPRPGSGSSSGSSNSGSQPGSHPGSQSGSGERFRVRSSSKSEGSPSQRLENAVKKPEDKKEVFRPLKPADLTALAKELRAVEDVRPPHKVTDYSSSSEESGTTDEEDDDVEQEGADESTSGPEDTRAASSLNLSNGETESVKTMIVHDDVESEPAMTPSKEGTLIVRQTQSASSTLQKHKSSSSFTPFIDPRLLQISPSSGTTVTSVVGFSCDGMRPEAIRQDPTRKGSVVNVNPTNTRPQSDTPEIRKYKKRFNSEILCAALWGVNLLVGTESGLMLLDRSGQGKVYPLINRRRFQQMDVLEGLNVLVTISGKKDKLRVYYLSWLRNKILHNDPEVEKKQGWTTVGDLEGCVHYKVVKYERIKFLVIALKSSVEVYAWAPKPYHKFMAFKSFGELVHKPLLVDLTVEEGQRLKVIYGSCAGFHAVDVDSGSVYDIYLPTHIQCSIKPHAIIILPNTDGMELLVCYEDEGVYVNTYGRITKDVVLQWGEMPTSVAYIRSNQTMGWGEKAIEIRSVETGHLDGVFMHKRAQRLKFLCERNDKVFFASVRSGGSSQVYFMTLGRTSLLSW
Chain of High affinity nerve growth factor receptor (Homo sapiens) (P04629 33-796 limits assumed): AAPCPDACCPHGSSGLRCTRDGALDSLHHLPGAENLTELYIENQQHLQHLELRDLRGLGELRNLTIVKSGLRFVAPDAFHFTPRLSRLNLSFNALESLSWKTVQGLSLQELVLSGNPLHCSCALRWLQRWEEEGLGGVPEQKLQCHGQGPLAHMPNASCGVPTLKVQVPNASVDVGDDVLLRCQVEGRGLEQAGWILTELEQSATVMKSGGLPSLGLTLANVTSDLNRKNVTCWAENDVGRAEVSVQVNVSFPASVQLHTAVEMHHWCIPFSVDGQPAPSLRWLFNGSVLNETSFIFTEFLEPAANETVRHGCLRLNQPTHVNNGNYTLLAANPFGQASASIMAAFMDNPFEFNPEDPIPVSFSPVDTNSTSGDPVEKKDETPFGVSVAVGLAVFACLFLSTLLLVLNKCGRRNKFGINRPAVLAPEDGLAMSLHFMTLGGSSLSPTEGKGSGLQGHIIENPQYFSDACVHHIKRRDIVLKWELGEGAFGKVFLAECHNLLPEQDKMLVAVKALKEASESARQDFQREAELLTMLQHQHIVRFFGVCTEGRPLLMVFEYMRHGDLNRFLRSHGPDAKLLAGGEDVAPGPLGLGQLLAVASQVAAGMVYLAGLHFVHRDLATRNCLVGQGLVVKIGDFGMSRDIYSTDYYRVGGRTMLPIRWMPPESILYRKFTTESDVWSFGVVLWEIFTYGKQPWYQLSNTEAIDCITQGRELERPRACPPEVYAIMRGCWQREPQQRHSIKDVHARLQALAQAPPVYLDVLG
Chain of Non-receptor tyrosine-protein kinase TYK2 (Homo sapiens) (P29597 whole entry): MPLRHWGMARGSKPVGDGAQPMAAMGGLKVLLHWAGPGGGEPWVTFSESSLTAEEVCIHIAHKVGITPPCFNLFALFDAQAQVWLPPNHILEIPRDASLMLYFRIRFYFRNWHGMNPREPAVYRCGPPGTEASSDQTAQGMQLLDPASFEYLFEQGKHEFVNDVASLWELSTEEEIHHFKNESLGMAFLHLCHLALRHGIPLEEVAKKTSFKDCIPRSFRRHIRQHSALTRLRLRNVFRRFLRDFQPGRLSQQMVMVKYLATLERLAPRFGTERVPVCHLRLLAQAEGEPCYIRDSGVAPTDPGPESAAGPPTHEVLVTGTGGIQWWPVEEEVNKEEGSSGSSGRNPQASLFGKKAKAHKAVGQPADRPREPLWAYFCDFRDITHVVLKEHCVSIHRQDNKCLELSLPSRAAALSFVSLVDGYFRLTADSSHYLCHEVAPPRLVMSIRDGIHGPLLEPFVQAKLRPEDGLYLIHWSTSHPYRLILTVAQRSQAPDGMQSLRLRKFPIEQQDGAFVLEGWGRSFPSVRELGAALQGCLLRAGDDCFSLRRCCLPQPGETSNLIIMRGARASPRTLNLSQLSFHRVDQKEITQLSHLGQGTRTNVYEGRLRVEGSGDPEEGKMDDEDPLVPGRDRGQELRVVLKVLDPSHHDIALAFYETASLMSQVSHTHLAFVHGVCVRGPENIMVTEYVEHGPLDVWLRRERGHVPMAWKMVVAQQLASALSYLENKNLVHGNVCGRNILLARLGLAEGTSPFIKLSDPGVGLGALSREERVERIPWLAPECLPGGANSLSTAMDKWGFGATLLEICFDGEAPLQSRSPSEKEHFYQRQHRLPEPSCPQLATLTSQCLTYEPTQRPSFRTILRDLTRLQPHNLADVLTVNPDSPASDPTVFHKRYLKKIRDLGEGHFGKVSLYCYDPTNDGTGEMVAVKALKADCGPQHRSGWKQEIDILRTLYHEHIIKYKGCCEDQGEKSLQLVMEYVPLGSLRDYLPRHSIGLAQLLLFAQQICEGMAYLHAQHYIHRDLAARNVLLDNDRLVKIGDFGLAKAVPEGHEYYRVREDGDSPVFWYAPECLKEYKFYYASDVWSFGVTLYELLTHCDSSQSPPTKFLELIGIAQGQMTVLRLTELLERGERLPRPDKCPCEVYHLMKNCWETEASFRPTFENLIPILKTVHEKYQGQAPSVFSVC
Chain of Serine/threonine-protein kinase 10 (Homo sapiens) (O94804 whole entry, looked up): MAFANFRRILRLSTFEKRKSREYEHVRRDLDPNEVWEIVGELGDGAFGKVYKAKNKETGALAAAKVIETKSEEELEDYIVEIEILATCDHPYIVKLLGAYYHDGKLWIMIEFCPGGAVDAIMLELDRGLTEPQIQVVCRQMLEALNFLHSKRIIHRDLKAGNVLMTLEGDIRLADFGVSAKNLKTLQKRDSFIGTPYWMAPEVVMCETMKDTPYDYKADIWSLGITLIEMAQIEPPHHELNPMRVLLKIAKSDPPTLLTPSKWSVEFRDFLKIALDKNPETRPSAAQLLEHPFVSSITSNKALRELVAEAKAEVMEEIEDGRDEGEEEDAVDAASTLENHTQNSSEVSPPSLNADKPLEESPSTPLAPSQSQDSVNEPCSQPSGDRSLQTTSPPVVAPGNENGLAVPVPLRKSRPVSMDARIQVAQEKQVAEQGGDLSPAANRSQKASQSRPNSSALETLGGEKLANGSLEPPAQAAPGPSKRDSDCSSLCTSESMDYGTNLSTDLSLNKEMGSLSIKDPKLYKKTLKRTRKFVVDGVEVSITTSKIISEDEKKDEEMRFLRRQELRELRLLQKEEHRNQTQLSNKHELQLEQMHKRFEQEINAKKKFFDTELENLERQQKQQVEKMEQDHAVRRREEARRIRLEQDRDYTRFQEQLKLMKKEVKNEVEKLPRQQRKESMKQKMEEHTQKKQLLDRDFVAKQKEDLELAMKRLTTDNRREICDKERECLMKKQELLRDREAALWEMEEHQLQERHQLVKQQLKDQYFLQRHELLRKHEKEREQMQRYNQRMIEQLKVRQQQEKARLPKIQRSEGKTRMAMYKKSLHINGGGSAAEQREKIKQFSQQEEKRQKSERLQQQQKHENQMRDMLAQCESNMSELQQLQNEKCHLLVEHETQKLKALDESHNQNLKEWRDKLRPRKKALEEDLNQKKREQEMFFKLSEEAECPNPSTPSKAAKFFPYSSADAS
Chain of Aurora kinase B (Homo sapiens) (Q96GD4 whole entry): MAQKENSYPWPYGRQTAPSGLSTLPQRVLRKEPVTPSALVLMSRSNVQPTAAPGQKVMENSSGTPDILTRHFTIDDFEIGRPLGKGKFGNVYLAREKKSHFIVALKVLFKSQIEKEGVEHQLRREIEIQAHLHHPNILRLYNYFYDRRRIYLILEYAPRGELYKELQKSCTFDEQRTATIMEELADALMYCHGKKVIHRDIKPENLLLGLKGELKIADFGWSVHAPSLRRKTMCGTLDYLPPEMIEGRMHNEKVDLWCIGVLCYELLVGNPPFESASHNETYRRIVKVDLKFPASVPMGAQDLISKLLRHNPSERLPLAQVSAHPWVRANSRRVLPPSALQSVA

`CC1=C(C(=O)Nc2cc(Cl)c3[nH]ncc3c2)C(c2ccc(C(F)(F)F)cc2)CC(=O)N1` (stereo not given): the inhibition in [1] was 2.71%; in assay [2] it was 2.52%; in assay [3], 3.55%; in assay [4], 3.39%; in assay [5], 6.01%; in [6], 2.42%. Also, the inhibition is 1.68% in assay [7]; -1.59% in [8]; 5.07% in [9]; 3.11% in [10]; 16.6% in assay [11]; 2.95% in assay [12]. Further, the inhibition in [13] is 10%; in assay [14] it was 0.68%; in assay [15], 7.15%; in [16], 6.25%; in assay [17], 7.45%; in assay [18], 2%. Besides, the inhibition amounted to 3.92% in assay [19] and 2.89% in assay [20].

As to `Cc1ccc(O)cc1Nc1ccnc2cc(-c3ccccn3)ccc12`, the inhibition was found to be 4.34% in assay [1]; 1.78% in assay [2]; 2.4% in [3]; 3.76% in [4]; 4.64% in assay [5]; 42% in assay [6]. Further, the inhibition in [7] is 82.3%; in [8] it was -4.79%; in [9], 7.97%; in [10] it was 2.82%; in assay [11], 17.7%; in assay [12], 9.57%. Besides, the inhibition in [13] is 43.9%; in assay [14] it was 6.76%; in assay [15], 60.6%; in assay [16] it was 11.1%; in assay [17] it was 47.6%; in assay [18], 3.74%. Also, the inhibition in assay [19] stood at 26.4%; in assay [20], 26.7%.

For the compound `COc1cccc(-c2c[nH]c3c(N/N=C/c4ccncc4)ncnc23)c1`, the inhibition in [1] was determined as 7.45%; in assay [2] it was 2.41%; in [3] it was 19.4%; in assay [4], 4.04%; in assay [5] it was 23.3%; in assay [6], 4.87%. Also, the inhibition in assay [7] amounted to 16.8%; in [8] it was 1.21%; in [9] it was 10.6%; in assay [10], 4.07%; in assay [11], 37.7%; in assay [12], 9.33%. Besides, the inhibition in [13] was determined as 55.4%; in assay [14], 13.2%; in assay [15], 90.2%; in assay [16] it was 8.9%; in [17], 35.4%; in assay [18], 3.34%. In addition, the inhibition in [19] stood at 11.9%; in assay [20], 26%.

Consider `Cc1cccc2c1NC(=O)/C2=N\Nc1ccc(S(N)(=O)=O)cc1`, for which the inhibition in assay [1] is 1.49%; in assay [2], 2.26%; in assay [3], 1.7%; in assay [4], 0.44%; in assay [5] it was 6.52%; in assay [6] it was 4.98%. Moreover, the inhibition in assay [7] is 6.66%; in assay [8] it was -2.96%; in assay [9] it was 9.17%; in [10], 3.73%; in assay [11], 8.68%; in assay [12], 3.31%. The inhibition in assay [13] was determined as 7.09%; in assay [14], 2.56%; in [15], 12.1%; in [16], 3.27%; in assay [17], 4.33%; in assay [18] it was 0.93%. Also, the inhibition in assay [19] was 0.8%; in [20], 10.1%.

Regarding `COc1ccc(-c2nn3ncccc3c2-c2ccnc(Nc3ccc4c(c3)OCCO4)n2)cc1`, the inhibition was 20.2% in assay [1]; 1.61% in [2]; 18.7% in [3]; -1.55% in [4]; 6.72% in assay [5]; -0.79% in assay [6]. Also, the inhibition was 3.19% in assay [7]; -1.16% in [8]; 11.6% in assay [9]; 18.5% in [10]; 63.2% in assay [11]; 3.61% in assay [12]. For the same compound, the inhibition in [13] was determined as 17.4%; in [14] it was 6.73%; in assay [15], 46.8%; in assay [16], 11.2%; in assay [17], 55.1%; in [18], 0.69%. Further, the results for the inhibition in assay [19] and in [20] were 4.16% and 0.61%, respectively.

On to `CN(C)CCOc1ccc(-c2nc(-c3ccncc3)c(-c3ccc4c(c3)CC/C4=N\O)[nH]2)cc1`, for which the inhibition in [1] is 0.58%; in assay [2], 1.83%; in [3] it was 3.37%; in assay [4] it was 1.52%; in assay [5], 2.87%; in [6], 2.32%. Moreover, the inhibition in assay [7] was 3.33%; in assay [8], -2.09%; in assay [9], 7.21%; in assay [10], 1.33%; in assay [11] it was 12%; in assay [12], 1.63%. For the same compound, the inhibition was 6.16% in assay [13]; 1.74% in assay [14]; -1.31% in assay [15]; 22.1% in assay [16]; 69.2% in [17]; 0.69% in [18]. Also, the inhibition in assay [19] was 3.44%; in [20], 9.59%.

In the case of `COc1cc(N2CCN(C(C)C)CC2)ccc1Nc1nc(Nc2ccc(F)cc2C(N)=O)c2cc[nH]c2n1`, the inhibition in [1] is 4.26%; in assay [2] it was -0.6%; in assay [3] it was 3.09%; in assay [4], -0.87%; in [5] it was -0.43%; in assay [6], 8.7%. Also, the inhibition in assay [7] is 5.7%; in assay [8] it was -1.63%; in [9], 85.6%; in assay [10] it was 2.91%; in assay [11] it was 4.58%; in assay [12], 2.99%. The inhibition came out at 2.23% in [13]; 0.8% in assay [14]; 2.67% in [15]; 3.31% in [16]; 11.8% in [17]; 4.5% in assay [18]. The inhibition in assay [19] worked out at 31.1%; in assay [20], 18.1%.
